This is a sample that favours compounds with a hit; in the whole collection about 18% have one here.
IL1B secr inh: inhibitors of inflammasome signaling (IL-1 beta secretion); 4.7% of 360,000 active; activity change, % at 57.5 µM; AID 743279; THP-1 LPS/ATP IL-1B secretion, AlphaLISA, 16 h; hits give low values; in the data active means activity change below about -50%; inconclusive means mostly about -30% to -49%
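THP-1 cells pretreated 1 hr with compounds (up to 57.5 uM final), then stimulated with LPS (250 ng/mL final) plus ATP (1.25 mM final); secreted IL-1B measured by AlphaLISA after 16 hr, decreased signal indicating inhibition.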
LDHA inh: inhibitors of human lactate dehydrogenase A; purified LDHA, NADH/diaphorase-resazurin fluorescence; hits give low values; activity change, % (values are at about 110 or 230 µM); 0.15% of 480,000 active; in the data active means activity change below about -30%; inconclusive means mostly about -25% to -30%;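 further: plate controls were DMSO wells for no effect and wells without enzyme for full effect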
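Resorufin fluorescence (ex540/em590), read at 0 and 20 min after diaphorase/resazurin addition, reports the NADH left after a 5 min room-temperature reaction of 2 nM human LDH5 with 0.06 mM NADH and 0.2 mM pyruvate.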
TDP1 cell noCPT: qHTS for Inhibitors of human tyrosyl-DNA phosphodiesterase 1 (TDP1): qHTS in cells in absence of CPT | DT40 Tdp1-/- hTDP1 cells, no CPT, ATP luminescence, 48 h | Potency, µM (highest dose often 46.2 µM), inactives show top-dose activity change, negative = growth inhibition, actives largely listed as inhibitors | 15% of 420,000 active | AID 686978, 2013; further: potency means the concentration at half of the fitted maximal effect; nearly all actives have a fitted effect of over 55% in size
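Camptothecin absent (DMSO only). Human TDP1-complemented DT40 knockout cells, 400 cells/well, 37 °C for minimum 48 hr; ATP measured via CellTiter-Glo, 30 min dark incubation, luminescence.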
RORgamma inh: inhibitors of mouse ROR gamma transcriptional activity; P51450; Drosophila S2 Gal4-RORgamma UAS-luciferase reporter, 20 h; Potency, µM (highest dose often 53.6 µM), for inactives: top-dose activity change, negative = inhibition, actives largely listed as inhibitors; 5.4% of 310,000 active; further: potency means the concentration at half of the fitted maximal effect; nearly all actives have a fitted effect of over 60% in size
Target sequence (P51450 whole entry, looked up, the tested form may be a part): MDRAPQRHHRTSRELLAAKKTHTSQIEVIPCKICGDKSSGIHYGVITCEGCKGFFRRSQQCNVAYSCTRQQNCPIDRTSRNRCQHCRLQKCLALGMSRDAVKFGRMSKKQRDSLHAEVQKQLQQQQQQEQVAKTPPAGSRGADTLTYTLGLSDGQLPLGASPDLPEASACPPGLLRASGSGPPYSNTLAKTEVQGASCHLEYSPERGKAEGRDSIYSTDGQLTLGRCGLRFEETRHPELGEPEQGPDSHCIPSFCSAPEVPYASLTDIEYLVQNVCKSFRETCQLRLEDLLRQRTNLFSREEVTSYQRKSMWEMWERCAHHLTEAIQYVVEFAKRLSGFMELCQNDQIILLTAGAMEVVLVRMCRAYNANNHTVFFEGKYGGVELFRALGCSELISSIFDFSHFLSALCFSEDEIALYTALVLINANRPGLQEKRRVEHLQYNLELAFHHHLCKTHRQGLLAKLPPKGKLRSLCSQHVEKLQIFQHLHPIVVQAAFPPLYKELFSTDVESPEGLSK
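Stable Schneider cell line, Gal4 DNA-binding domain fused to ROR gamma, UAS-luciferase. Cmpd 1 hr RT → CuSO4 700 uM final → 20 hr RT → luciferase reagent 10 min → luminescence.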
Gal4-VP16 FLuc: counter-screen for ROR gamma inhibitors: Gal4-VP16 reporter | Drosophila S2 Gal4-VP16 UAS-luciferase, luminescence, 20 h | Potency, µM (highest dose often 53.6 µM), for the others: at the highest dose activity, negative = inhibition, hits mostly inhibitors | 3.5% of 310,000 active | AID 2546;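 further: Gal4-VP16 expression switched on by copper sulfate through the metallothionein promoter; potency means the concentration at half of the fitted maximal effect; nearly all actives have a fitted effect of over 50% in size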
DT40 TDP1 CPT: DT40-hTDP1 cell growth loss with CPT. 12% of 420,000 active. chicken DT40 Tdp1-/-;hTDP1 cells + 20 nM CPT, ATP luminescence, 48 h. AID 686979. Potency, µM (top dose mostly 46.2 µM), for the others: at the top dose activity change, negative = growth inhibition, actives largely listed as inhibitors; further: potency means the concentration at half of the fitted maximal effect; nearly all actives have a fitted effect of over 55% in size
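Cell growth measured by CellTiter-Glo luminescence after a minimum 48 h, 37 C compound exposure with 20 nM CPT in Tdp1-knockout DT40 cells stably expressing hTDP1, seeded 400/well; qHTS titration format.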
Starred values were filed as active, the others as inactive; ? = inconclusive; / = no result given; ! = a repeat was not active; [ ] = dose if it differs, or a comment. Unless noted, the call rests on the fitted dose curve; in most records, active means well fitted curve in the direction sought with a large enough effect; inconclusive means small, poorly fitted or top-dose-only effect, or another doubt; inactive means no such curve, though single readings can be large; an effect the other way counts as inactive or inconclusive. Unless noted, on the % scale 0 is the no-effect control and ±100 the full control effect.

SMILES | IL1B secr inh | LDHA inh | TDP1 cell noCPT | RORgamma inh | Gal4-VP16 FLuc | DT40 TDP1 CPT
Cc1cc(NC2CCCCC2)nc(NCc2ccccc2)n1 | -74.3* | -1.7 | 4.61µM* | ? | ? | 4.61µM*
Cc1ccc(C(=O)c2cc([N+](=O)[O-])ccc2N2CCOCC2)cc1C | 0.0 | -6.1 | 0.731µM* | 2.5%[10 µM] | -6.0% | 1.46µM*
Cc1cc(COc2ccc(C(=O)c3ccc(F)cc3)cc2)on1 | / | -0.1 | / | / | / | /
C=CCSc1nc2c(c(=O)[nH]c(=O)n2C)n1CC(=C)C | / | -8.3 | / | / | / | /
COc1ccc(OC)c(S(=O)(=O)Nc2ccc(-c3ccc4nnc(C)n4n3)cc2)c1 | 36.0 | -7.9 | 8.2µM* | / | / | 8.2µM*
O=C(NCCc1cccc2cccnc12)NC1CCN(CC2CCCCC2)CC1 | / | -1.1 | / | / | / | /
CC(C)NC(=O)c1cccc(NC(=O)Nc2ccc(Cl)cc2)c1 | / | -11.1 | / | / | / | /
Cc1ccc(Cn2c(CCNc3nc(-c4ccc(C)cc4)cs3)nc3cc(C(=O)NCCCO)ccc32)cc1 | -8.0 | -5.7 | 14.6µM* | / | / | 20.6µM*
O=C(NC1CCCCCC1)C1CCN(C(=O)c2ccc(Br)cc2)CC1 | 8.4 | -0.5 | 14.6µM* | 19.3% | -4.6% | 20.6µM*
CCN(CC)CCN(Cc1cc2cc(C)cc(C)c2[nH]c1=O)C(=S)NCc1ccco1 | 0.0 | -1.0 | 23.1µM* | 2.7% | ? | 25.9µM*
CCOc1ccc(C2CCCN2C(=O)c2csc(-c3ccsc3)n2)cc1 (stereo unspecified) | / | -18.0 | / | / | / | /
Nc1nc(-c2ccccc2)c(CCCOc2ccc([N+](=O)[O-])cc2)c(=O)[nH]1 | 12.2 | -15.2 | ? | / | / | -0.6%
CC(C)NC(=O)C(C)Sc1ncnc2ccccc12 (stereo unspecified) | / | -7.2 | / | / | / | /
CCN(CC)c1nc2ncn(CC(=O)Nc3cc(C)cc(C)c3)c(=O)c2s1 | / | -3.4 | / | / | / | /
COc1ccc(C(=O)Nc2nc(-c3nc4ccccc4s3)cs2)cc1 | / | -0.3 | / | / | / | /
COc1ccc(-c2cc(C(=O)N3CCN(c4ncccn4)CC3)c3ccccc3n2)c(OC)c1 | 7.1 | -5.5 | 23.1µM* | -2.2% | 3.1% | ?
CN(C(=O)c1cc2c(cc1Br)OCO2)c1cccc2ccccc12 | 26.6 | -11.2 | 20.6µM* | / | / | ?
O=C(Nc1ccccc1)Nc1ccc(-n2ccc(C(F)(F)F)n2)cc1 | ? | -15.4 | 18.4µM* | 23.4% | -5.4% | ?
O=C(CCc1ccccc1)Nc1nnc(-c2ccccn2)o1 | 2.4 | -5.6 | -7.9% | ? | ? | -6.7%
COc1ccc(/C=C/C(=O)Nc2ccc(Cl)c(Cl)c2)cc1OC | / | -1.8 | 20.6µM* | / | / | ?
Oc1ccccc1C1Nc2cccc3cccc(c23)N1 | 9.9 | 13.4 | ? | 16.5% | -15.1% | ?
COc1cccc(CN2CCN(C(=O)c3cc(-c4cccnc4)nc4ccc(C)cc34)CC2)c1 | 6.1 | -4.9 | 11.6µM* | 43.7% | -2.1% | 23.1µM*
Nc1ncnc2c1ncn2C1C=C(CO)C(O)C1O (stereo unspecified) | 26.4 | -4.2 | 0.164µM* | / | / | 0.0366µM*
Cc1ccccc1CC(=O)Nc1cc(S(=O)(=O)N2CCOCC2)ccc1N1CCOCC1 | / | 0.4 | / | / | / | /
Cc1ccc(-c2c3c(=O)n(C)c(=O)n(C)c3cn2-c2cc(C)ccc2O)cc1 | / | -1.8 | ? | / | / | ?
SMILES | IL1B secr inh | LDHA inh | TDP1 cell noCPT | RORgamma inh | Gal4-VP16 FLuc | DT40 TDP1 CPT
CCOc1ccc(S(=O)(=O)Nc2ccc3oc(C)c(C(=O)OC(C)C)c3c2)cc1 | / | 3.1 | / | / | / | /
O=C(Nc1ccc(-n2cccc2)cc1)C1CC1 | 0.0 | -6.6 | 9.2µM* | 25.4% | 16.2% | 9.2µM*
Cc1cccc(C)c1NC(=S)N(CCN1CCCCCC1)Cc1ccco1 | -21.2 | -3.1 | 18.4µM* | 12.6µM* | 14.6%[10 µM] | ?
O=C(CCc1ccccc1)NCCc1csc(-c2cccc(F)c2)n1 | / | -1.3 | 18.4µM* | / | / | ?
S=C(NCc1ccccc1)N/N=C/c1c2ccccc2c(Cl)c2ccccc12 | / | -2.3 | / | / | / | /
COc1ccc(N=C2S/C(=C\c3cc(C)n(C)c3C)C(=O)N2CC(C)C)cc1 | -2.0 | -2.4 | 18.4µM* | 42.6% | 0.0% | ?
COC(=O)c1ccc(C2c3c(-c4ccccc4O)n[nH]c3C(=O)N2Cc2cccnc2)cc1 (stereo unspecified) | / | 9.6 | ? | / | / | ?
CC(=O)NC12CC3CC(C1)CC(C(=O)Oc1ccc(N(C)S(=O)(=O)c4cc(C)ccc4C)cc1)(C3)C2 | -24.7 | -1.5 | 16.4µM* | / | / | ?
CC(Oc1ccc(Cl)cc1)C(=O)Nc1ccccc1N1CCOCC1 (stereo unspecified) | 5.9 | -3.7 | 20.6µM* | / | / | ?
COc1ccc(-c2nc(NC(=O)c3cc(C(C)(C)C)nn3C)sc2C)cc1 | -23.5 | -3.2 | 20.6µM* | ? | -11.3% | ?
COc1ccc(-c2cc(C)no2)cc1S(=O)(=O)N1CCOc2ccc(Cl)cc21 | 30.9 | -1.5 | ? | -5.8% | -9.3% | ?
CCOc1ccc(N(Cc2cc3cc(C)ccc3[nH]c2=O)C(=O)c2cccc(Cl)c2)cc1 | / | -2.5 | ? | / | / | 9.2µM*
CC(NC(=O)c1occc1-c1ccccc1)c1ccco1 (stereo unspecified) | / | 10.1 | / | / | / | /
COC(=O)c1cc(=O)n(CCc2ccccc2F)c(=Nc2ccc(F)c(Cl)c2)s1 | -100.8* | -0.5 | 8.2µM* | ? | ? | 14.6µM*
Fc1ccc(-c2noc(CCc3nc4ccccc4[nH]3)n2)cc1 | / | -4.5 | / | / | / | /
COc1cc(C[C@@H]2C(=O)OC[C@H]2Cc2ccc(OC)c(OC)c2)ccc1O | 3.4 | -2.1 | 2.59µM* | / | / | 2.31µM*
CC(C)(C)C(=O)NC(=S)NNC(=O)c1ccc(Cl)cc1Cl | 98.1 | -7.9 | 5.8µM* | 2µM* | ? | ?
O=C(Nc1nc(-c2cccc3ccccc23)cs1)c1ccc2c(c1)S(=O)(=O)c1ccccc1C2=O | 22.1 | -7.2 | 9.2µM* | 10.3% | 5.9% | 18.4µM*
c1ccc(CN2CCN(C3CCCSc4ccccc43)CC2)cc1 (stereo unspecified) | -28.3 | -4.7 | 23.1µM* | / | / | ?
COc1ccc(OC)c(/C=C/C(=O)Nc2ccc(C(=O)OCCC(C)C)cc2)c1 | / | 13.0 | 18.4µM* | / | / | 18.4µM*
Cc1cc(C)c(NS(=O)(=O)c2cc(-c3onc(C)c3C)ccc2C)c(C)c1 | / | -4.9 | 8.2µM* | / | / | 13µM*
CCCCn1nc(C(=O)N[C@@H](Cc2ccccc2)C(=O)O)c2ccccc2c1=O | / | 3.4 | / | / | / | /
CCNC(=O)c1cc(-c2ccc(C)s2)nc2ccccc12 | / | 0.9 | / | / | / | /

Screening results as filed in PubChem.
